# Screening data deposited in PubChem by University of Kansas High Throughput Screening Laboratory.
# The list is not random: actives were taken first. Their share in the collection is about 3.5%.
# Pf apPOL block: Pf-apPOL DNA polymerase inhibition | actives 0.25% (n = 210,000) | inhibition, % at 10 µM | Recombinant Pf-apPOL, molecular beacon fluorescence, 1.5 h
# mHTT-CaM PPI inh: inhibitors of human mutant huntingtin-calmodulin interaction. actives 3.6% (n = 190,000). AID 1671202. P42858. AlphaScreen His-mHTT/GST-CaM binding, luminescence. inhibition, % at 15 µM;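 also: 0% = both proteins with DMSO and 100% = one protein alone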
# An asterisk follows results filed as active; nt = no result given. Rule as the data show it: active = inhibition above about 50%; inactive = the rest.
SMILES,Pf apPOL block,mHTT-CaM PPI inh
Cc1ccc([N+](=O)[O-])cc1NC(=O)C1CC1,0,0
COc1ccc(C2=NN(C(=O)CN3CCC(C)CC3)C(c3ccccc3C)C2)cc1 (stereo unspecified),-2,32
CCCC1c2cccn2CCN1C(=O)Nc1ccc(F)c(Cl)c1 (stereo unspecified),-2,83*
COCCN(CCOC)Cc1c(O)ccc2c(O)c(-c3ccccc3OC)c(=O)oc12,2,-5
Cc1ccc2c(c1)/C(=C/c1nc3ccccc3c(=O)n1C)C(=O)N2,-2,26
CC(=O)c1ccc(NC(=O)c2ccc3nc(-c4ccco4)c(-c4ccco4)nc3c2)cc1,-4,100*
CCc1cccc(C)c1NC(=O)COc1ccc(C)c(C)c1,-7,-11
CCN(Cc1ccccc1)C(=O)c1ccnc(N2CCC(C)CC2)n1,-4,-15
Cc1cccc(Nc2nc(-c3cccnc3)cs2)c1,-4,8
COc1ccc(OC)c(NC(=O)C2CC(=O)N(CCc3c[nH]c4ccc(Cl)cc34)C2)c1 (stereo unspecified),1,81*
COc1cc(OC)cc(C(=O)Nc2nc(-c3cc(Cl)sc3Cl)cs2)c1,2,-3
CCC(=O)NC(c1cccs1)c1cc([N+](=O)[O-])c2cccnc2c1O (stereo unspecified),-5,100*
N#Cc1c(-c2ccc3c(c2)OCO3)nc(N2CCCCC2)[nH]c1=O,5,62*
O=C(C1CCN(Cc2ccccc2O)CC1)N(CCc1ccccc1)Cc1ccccc1,2,17
Cn1c(NC(=O)c2ccc(F)cc2)nc2ccccc21,-7,34
CC1C(=O)N(Cc2cn(CCC3OCCO3)nn2)CCS(=O)(=O)N1Cc1ccc(-c2ccc(Cl)c(Cl)c2)cc1 (stereo unspecified),-16,96*
Cc1cccc(NC(=O)N2CCc3[nH]cnc3C2c2ccncc2)c1C (stereo unspecified),-2,2
Cc1cccc(N2CCN(C(=O)c3cccs3)C(C)C2=O)c1 (stereo unspecified),0,-6
O=C1NC(=Nc2ccccc2)S/C1=C/c1ccccc1Br,0,-1
COc1cccc(C(CNC(=O)C2(c3cccs3)CCCC2)N2CCOCC2)c1 (stereo unspecified),2,5
COc1ccc(NC(c2cccnc2)c2ccc3cccnc3c2O)cc1 (stereo unspecified),-3,99*
CC(=NO)c1ccc2c(c1)C(C)(C)CCC2(C)C,-2,nt
O=C(O)C=CC(=O)Nc1ccc(C(=O)O)c(O)c1,0,nt
Cc1ccccc1NC(=O)Cc1nc(-c2ccccn2)n[nH]1,-10,100*
O=C(O)c1ccccc1Nc1ccnc(N2CCOCC2)n1,-2,0
SMILES,Pf apPOL block,mHTT-CaM PPI inh
Cc1nc2c(C(=O)NC3CCCCC3C)cnn2c(C)c1Cc1cccc(Cl)c1 (stereo unspecified),-10,71*
Oc1cccc(CN2CCCn3cccc3C2c2ccc(F)cc2)c1O (stereo unspecified),2,98*
Cc1cc(C)cc(S(=O)(=O)N2CCC(n3cnc4ccc(C)cc4c3=O)CC2)c1,-3,-4
Cc1ccc(C(=O)N2CC3CC2CC3NS(=O)(=O)c2cccnc2)cc1F (stereo unspecified),-1,9
O=C(Nc1ccc(N2CCOCC2)c(Cl)c1)c1ccccc1,-156,-7
CCOc1cc2c(c([N+](=O)[O-])c1)NC(c1ccc(Br)cc1)C1CC=CC21 (stereo unspecified),-1,16
O=C(Cc1ccc(Cl)cc1)N1CCc2[nH]cnc2C1c1ccccn1 (stereo unspecified),-20,91*
CCC(C)NC(=O)c1cc(C)nc2ccc(Cl)cc12 (stereo unspecified),5,2
Cn1cc(C2=CCN(S(=O)(=O)c3cccc(F)c3)CC2)c2cccnc21,-4,4
COc1ccc(OC)c(NC(=O)Cn2nc3c(cc2=O)CC(C)CC3)c1 (stereo unspecified),0,12
O=C(Nc1nnc(SCC(=O)N2CCc3ccccc32)s1)c1ccccc1Cl,-3,-2
COc1ccccc1NC(=O)c1c(NC(=O)c2ccco2)sc2c1CCCC2,1,-2
Cc1nc(C(F)(F)F)ccc1-c1nnc(SCc2ccc(OC(F)(F)F)cc2)o1,-5,nt
Cc1ccc(C)c(N=C2C(=O)Nc3ccc(Br)cc32)c1,-6,11
COc1ccc(-c2cc(-c3ccccc3)nc(=O)[nH]2)cc1,-6,3
Cc1ccc2nc3c(cc(C(=O)NCc4ccccc4)c(=N)n3Cc3ccco3)c(=O)n2c1,0,37
O=C(Nc1ccc(N2CCN(C(=O)c3ccccc3)CC2)nc1)c1ccccc1,-6,-5
Cc1ccc(C(=O)N2CCCN(Cc3noc(-c4ccccc4)n3)CC2)cc1,2,-3
O=c1/c(=C/c2cccs2)sc2nc(-c3ccccc3)nn12,-1,-5
